This is a sample that favours compounds with a hit; in the whole collection about 2.1% have one here.
FUS suppressor – rescues growth of FUS-expressing yeast; S. cerevisiae FUS-expressing, growth rescue, OD600, 24 h; Potency, µM (highest dose often 76.6 µM), usual class: activators; actives 0.24% (n = 390,000); AID 1347120;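 note: plate controls were DMSO vehicle for no effect and reference control for full effect; nearly all actives have a fitted effect of over 55% in size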
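FUS-expressing yeast, raffinose-pregrown, induced in 2% galactose minimal medium at OD 0.005; compounds in a dilution series, 24hr at 30C. Growth restoration read as absorbance at 600 nm. CP55940 positive control, DMSO negative.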
TDP43 rescue – inhibitors of TDP-43 toxicity in yeast | TDP-43 expressing yeast growth rescue, BacTiter-Glo, 24 h | Potency, µM (top dose mostly 46.1 µM), inactives show at the top dose growth rescue (activation), hits mostly activators | actives 1.8% (n = 410,000) | AID 652104; note: % of control where 0% means no effect; nearly all actives have a fitted effect of over 50% in size
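Yeast expressing TDP-43 (pregrown in raffinose, seeded at OD600=0.02 in galactose medium) exposed to compounds 24 hr at 30 deg C. Growth read by BacTiter-Glo luminescence; rescue of toxicity appears as increased signal.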
aSyn yeast inh – inhibitors of alpha-synuclein toxicity in yeast; actives 0.14% (n = 370,000); Yeast expressing alpha-synuclein, growth rescue, BacTiter-Glo, 24 h; Potency, µM (top dose mostly 46.1 µM), inactives show top-dose growth rescue (activation), usual class: activators; note: % of control where 0% means no effect; nearly all actives have a fitted effect of over 65% in size
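Rescue of yeast growth: cells expressing toxic alpha-synuclein, induced in galactose at OD600 0.02, incubated with compound 24 h at 30 C. ATP luminescence quantified growth; inhibitors of toxicity appear as activators.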
Abeta rescue – restores growth of yeast expressing A-beta42 peptide | yeast expressing A-beta42, growth rescue, OD600, 48 h; response scale: 0% DMSO, 100% iron-clioquinol control | Potency, µM (doses to about 46.1 µM), usual class: activators | actives 0.063% (n = 410,000) | AID 1347071; note: nearly all actives have a fitted effect of over 55% in size
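Yeast growth medium received pinned compounds, then yeast cells expressing toxic A-beta were added; plates incubated at 30 C for 48 hr. Growth read as absorbance at 600 nm, normalized to DMSO and equimolar FeCl3 plus clioquinol controls.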
Starred values were filed as active, the others as inactive; i = inactive; ? = inconclusive; . = no result shown; [ ] = remark or other dose. Calls come from the whole dose curve; as a rule, active = well fitted curve in the direction sought with a large enough effect; inconclusive = small, poorly fitted or top-dose-only effect, or another doubt; inactive = no such curve, though single readings can be large; an effect the other way counts as inactive or inconclusive. Potency is the fitted concentration of half-maximal effect.

SMILES	FUS suppressor	TDP43 rescue	aSyn yeast inh	Abeta rescue
O=C(NCc1cn2ccccc2n1)c1ccco1	i	23.5%	1.0%	i
O=C(NCCCOc1ccc([N+](=O)[O-])cc1Cl)OCc1ccccc1	.	15.8µM*	?	i
Clc1cccc(N2CCN(c3ncnc4c3nc3n4CCCCC3)CC2)c1	?	17.8µM*	.	i
Oc1cccc(-c2csc(C(O)(c3ccccc3)C(F)(F)F)n2)c1 (stereo unspecified)	i	22.4µM*	?	i
CCOC(=O)Cc1csc(NC(=O)CC)n1	i	-7.4%	-8.5%	i
CCOC(=O)n1c(=O)n(Cc2ccc(Cl)cc2Cl)c2ccccc21	i	22.4µM*	18.7%	i[9.22 µM]
COc1cc(-c2cc(OC)c3c(C)oc(C)c3c(=O)c2)ccc1OC(=O)c1ccccc1Cl	12.6µM*	13.0%	.	i
Cc1ccc(Cl)cc1Nc1nc(-c2sc(NC(=O)c3ccco3)nc2C)cs1	?	-0.7%	-3.2%	i
Cc1cccc(OCC(=O)Nc2ccc3nc(C)sc3c2)c1	i	2.51µM*	-39.2%	i
S=c1[nH]nc(Cc2ccc(Br)cc2)n1/N=C/c1ccc(Cl)cc1	i	8.91µM*	-14.2%	?
O=C(O)CC1(CC(=O)Nc2ccc3ccccc3c2)CCCCC1	i	-8.4%	1.2%	i
O=C1C=C(c2ccc(F)nc2)C[C@@H](c2ccc3c(c2)OCO3)C1	i	12.6µM*	8.3%	i
S=C(Cc1ccccc1)Nc1ccccc1	.	8.91µM*	1.5%	i
COc1ccc(C2Nc3ccccc3C(=O)N2Cc2ccco2)cc1COc1ccc(NC(C)=O)cc1 (stereo unspecified)	i	-5.9%	1.8%	i
C=Cc1ccc(C2=CC(=O)C[C@H](c3ccc(OC)cc3)C2)cc1	i	15.0%	8.1%	i
Brc1c(-c2ccccc2)nc2n1Cc1ccccc1-2	i	12.6µM*	?	i
CCOc1ccc(NC(=O)CN(C)Cc2cc(=O)n3c(-c4ccccc4)csc3n2)cc1OCC	17.8µM*	0.3%	-3.3%	i
CCc1nc(N2CCN(C(=O)c3ccccc3)CC2)c(C#N)c2c1COC(C)(C)C2	i	20µM*	8.4%	i
CN(C)C(CNC(=O)CSC(=S)N1CCCC1)c1ccccc1 (stereo unspecified)	.	18.6%	6.9%	i
COc1ccc(NC(=O)COC(=O)/C=C/C(=O)OCC(=O)Nc2ccc(OC)c(Cl)c2)cc1Cl	.	6.9%	-0.5%	i
COc1cccc(C(C)(O)c2nc(-c3cccc(C(C)C)c3)cs2)c1 (stereo unspecified)	?	17.8µM*	-17.7%	i
Cc1cc2c(C)nc(N/N=C/c3ccc([N+](=O)[O-])cc3)nc2o1	.	22.1%	1.4%	i
CC1CCCCN1C(=S)NC(=O)c1ccco1 (stereo unspecified)	.	18.9%	0.1%	i
COC(=O)c1sccc1NC(=O)Nc1ccc(C)cc1C	i	12.6µM*	0.3%	i
Cc1ccc(C)c2nc(SCC(=O)NCc3cccs3)c(C#N)cc12	i	-13.7%	5.2%	i
SMILES	FUS suppressor	TDP43 rescue	aSyn yeast inh	Abeta rescue
Cc1cc(/C([O-])=C(/C(=S)Nc2ccccc2)[n+]2ccccc2)c(C)n1-c1ccccc1	15.8µM*	6.1%	0.0%	i
COc1cccc(/C=N/Nc2nccnc2Cl)c1O	i	?	-19.8%	?
S=c1[nH]nc(COc2ccccc2)n1/N=C/c1ccc(Cl)cc1	i	10.9%	3.7%	i
COC(=O)c1ccc(NC(=O)CC2C(=O)N(C)C(=S)N2Cc2ccc(S(N)(=O)=O)cc2)cc1 (stereo unspecified)	i	9.2%	-7.8%	i
COc1ccc(COC(=O)C2CCN(S(=O)(=O)c3ccc(F)cc3)CC2)cc1	i	-5.4%	-5.8%	i
COc1ccc(-c2noc(-c3ccccc3C(=O)Nc3cccc(OC)c3)n2)cc1	i	-6.0%	-20.6%	i
CCOc1cc(C2NN=C(c3ccccc3)S2)ccc1OCc1ccccc1Cl (stereo unspecified)	i	10µM*	3.1%	i

High-throughput results (PubChem BioAssay)
